Data on 59 molecules can be found in PubChem BioAssay AID2629 (Broad Institute, 2010).

Among all 320,000 compounds or so, about 1,900 (0.59%) were called active. Only a selection was taken, and actives are over-represented in it overall. A number with no mark means an inactive call. No stated cut-off is given here; in the data, active means inhibition mostly above about 10% (no sharp cut-off); inactive means mostly below about 6.7%.

In general, inhibition refers to the drop in the measured response relative to a control, in per cent.

This experiment deals with Protein LANA1 (Human herpesvirus 8 type P (isolate GK18)) (UniProt Q9QR71). Kind of experiment: blockers of LANA interaction with H2A/H2B – biochemical, FP readout, HTS, primary screen (AID 2629). The following applies: cell-free LANA-H2A/H2B peptide, fluorescence polarization, hits give high values, concentration not given here. In general terms: Fluorescence polarisation rises when a labelled molecule tumbles more slowly, as on binding a larger partner.
Chain of Protein LANA1 (Human herpesvirus 8 type P (isolate GK18)) (Q9QR71 whole entry, looked up): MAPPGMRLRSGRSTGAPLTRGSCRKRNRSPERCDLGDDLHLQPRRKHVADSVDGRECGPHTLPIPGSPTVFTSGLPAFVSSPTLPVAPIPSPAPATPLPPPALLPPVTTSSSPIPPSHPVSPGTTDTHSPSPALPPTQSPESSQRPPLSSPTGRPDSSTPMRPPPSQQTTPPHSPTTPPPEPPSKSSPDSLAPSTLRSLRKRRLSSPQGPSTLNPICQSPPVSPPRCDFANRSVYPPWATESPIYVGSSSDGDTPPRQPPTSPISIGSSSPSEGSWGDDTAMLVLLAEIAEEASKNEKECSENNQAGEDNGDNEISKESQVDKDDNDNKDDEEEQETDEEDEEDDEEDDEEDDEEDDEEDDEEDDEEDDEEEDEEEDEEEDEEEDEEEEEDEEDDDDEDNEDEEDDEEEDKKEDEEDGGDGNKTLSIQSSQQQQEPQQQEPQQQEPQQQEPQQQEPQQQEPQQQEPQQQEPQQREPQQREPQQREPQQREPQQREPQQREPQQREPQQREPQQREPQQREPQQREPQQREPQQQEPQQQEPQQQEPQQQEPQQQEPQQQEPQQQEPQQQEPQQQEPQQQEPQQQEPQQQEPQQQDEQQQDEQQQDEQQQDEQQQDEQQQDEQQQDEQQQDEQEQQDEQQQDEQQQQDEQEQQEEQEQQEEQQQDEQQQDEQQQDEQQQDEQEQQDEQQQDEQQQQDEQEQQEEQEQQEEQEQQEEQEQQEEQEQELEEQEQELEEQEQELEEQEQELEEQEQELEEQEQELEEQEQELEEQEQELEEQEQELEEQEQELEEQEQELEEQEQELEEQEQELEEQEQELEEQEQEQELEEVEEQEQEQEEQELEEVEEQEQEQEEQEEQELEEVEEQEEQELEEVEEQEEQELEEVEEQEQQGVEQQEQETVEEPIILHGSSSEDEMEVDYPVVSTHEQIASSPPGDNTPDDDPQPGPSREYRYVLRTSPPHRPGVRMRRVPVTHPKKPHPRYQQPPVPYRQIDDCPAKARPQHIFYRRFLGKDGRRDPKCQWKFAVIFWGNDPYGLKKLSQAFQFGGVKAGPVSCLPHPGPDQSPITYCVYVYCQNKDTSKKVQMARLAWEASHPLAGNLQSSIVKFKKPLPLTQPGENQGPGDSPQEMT
For `COc1ccccc1NC(=O)COC(=O)CNC(=O)C1CCCCC1`, the inhibition is 2.31%.
As for `COc1cc(N/C=C2\CC(=O)NC(C)=C2C#N)cc(OC)c1OC`, the figure is 1.67%; as for `CCCCSc1[nH]c(=O)c(C(=O)OCC)cc1C#N`, 3.53%.
As for `Cc1nc(SC(C)C)[nH]c(=O)c1Cc1ccccc1`, the figure is 1.02%; as for `CC(C)(C)C1CCC(OC(=O)CCC(=O)Nc2ccccc2)CC1` (centres undefined), -3.13%; as for `CC1=NN(C(=O)c2ccc(Br)cc2)C(O)(c2ccccc2)C1` (centres undefined), 15.6% (active).
For `CN(Cc1ccccc1)C(=O)C1CCCN(c2ncnc3c2nc2n3CCCCC2)C1` (centres undefined) the value was -6.07%.
Turning to `COc1cc(NC(=O)c2[nH]cnc2C(N)=O)cc(C(=O)Nc2cccc(C(F)(F)F)c2)c1`, the inhibition was -1.33%.
For `O=C(Cc1ccccc1)NC(=S)Nc1ccc(N2CCCCC2)cc1` the value was 2.3%.
`CCCc1cc(=O)[nH]c(SCC(=O)c2c(N)n(CC(C)C)c(=O)n(C)c2=O)n1`: the inhibition was -3.84%.
As for `COC(=O)[C@H](Cc1ccccc1)NC(=O)[C@@H]1C[C@H]1[C@@H](NC(=O)OCc1ccccc1)c1ccccc1`, the figure is 14.2% (active).
For `C[C@@H](C(=O)Nc1ccc2ccccc2c1)[C@@H]1C[C@@]1(C)[C@@H](NC(=O)c1cccnc1)c1ccccc1` the value was 1.66%.
As to `Cc1ccccc1-n1cc(CNC(=O)CC2C(=O)NCCN2C/C=C/c2ccccc2)cn1` (centres undefined), the inhibition was -1.56%.
For `CC(C)Cn1c(N)c(C(=O)COC(=O)C2CCCN2C(=O)c2cccs2)c(=O)n(C)c1=O` (centres undefined) the value was 18.2% (active).
For `CC(=O)Nc1ccc(S(=O)(=O)NC2(C(F)(F)F)C(=O)Nc3c2c(=O)[nH]c(=O)n3Cc2ccccc2)cc1` (centres undefined) the value was -2.71%; for `CSc1ccc(Cl)c(C(=O)OCC(=O)N2CCNC2=O)c1`, 2.35%; for `O=S(=O)(NC1CCCCC1N1CCCCC1)c1ccc(Cl)cc1` (centres undefined), 9.78%.
For `CN(C(=O)c1cc2c(=O)n3ccccc3nc2s1)C1CCCCC1`, the inhibition is -5.4%.
For `COc1ccc(C)cc1NC(=O)CSc1ccc(Cl)cc1` the value was -4.45%.
For `Cc1c(C(C)CCCO)oc(=O)c2c1Oc1c(C)c(C(C)C[C@@H](C)O)oc(=O)c1C2` (some centres undefined), the inhibition was -3.56%.
For `CCc1nn(CCCC(=O)NC(C)c2ccccc2)c(=O)c2cc3occc3n12` (centres undefined) the value was 1.99%; for `CCOC(=O)c1ccc(COC(=O)CCc2nc(-c3ccccc3)c(-c3ccccc3)o2)cc1`, -6.88%; for `COc1ccc(-c2nc(N)sc2C2(O)C(=O)Nc3c(Br)cc(F)cc32)cc1OC` (centres undefined), -10.7%.
As for `CC(=O)c1nnn(-c2ccc(Cl)cc2C#N)c1C`, the figure is 10.1% (active).
For `CC1=C(C(=O)OCc2ccccc2)C(c2ccco2)n2ncnc2N1` (centres undefined) the value was -3.53%; for `FC(F)Oc1ccccc1C1CC(c2ccc(Br)s2)Nc2ncnn21` (centres undefined), 2.23%; for `Cc1ccc(N(C(=O)Cc2cccs2)C2C=CS(=O)(=O)C2)cc1Cl` (centres undefined), 0.0691%.
As to `C/C(CC(=O)Nc1cccc(F)c1)=N\NC(=O)C(=O)NC1CCCCC1`, the inhibition was 15.3% (active).
As for `CCn1cc(C(=O)NCCCN2CCCCCC2)c(=O)c2cc(S(=O)(=O)N3CCc4ccccc4C3)ccc21`, the figure is 1.1%; as for `CC1CCCN(S(=O)(=O)c2ccc(-c3ccc(=O)[nH]n3)o2)C1` (centres undefined), 5.98%; as for `COc1ccc(C(=O)/C=C/c2cccnc2)c(OC)c1`, 0.568%.
For the molecule `O=C(CN1CCc2ccccc2C1)Nc1cccc(S(=O)(=O)N2CCOCC2)c1`, the inhibition was 2.86%.
With `O=C(O)Cc1ccc(-c2ccccc2)cc1`, the inhibition is 54.5% (active).
For `COc1ccc(S(=O)(=O)N2CCOCC2)cc1NC(=O)CSc1nnc(NC2CC2)s1` the value was -4.5%; for `O=C(CCCOc1ccccc1)NNC(=O)c1ccc(Cl)cc1`, 3.13%.
As for `O=C1COc2ccc(C(=O)COC(=O)C3CC(O)CN3S(=O)(=O)c3ccc(Cl)cc3)cc2N1` (centres undefined), the inhibition was -4.73%.
On to `CN(CC(=O)Nc1cccc(F)c1)C(=O)C1CC(=O)N(CCc2ccccc2)C1` (centres undefined), for which the inhibition is -5.92%.
As for `CC(C)C[C@H]1CN=C(Nc2ccccc2)N1CC1CCCCC1`, the figure is -0.894%.
For the molecule `CC(=O)NCC(=O)N1CCCC(C(=O)c2ccc3c4c(cccc24)CC3)C1` (centres undefined), the inhibition is -1.06%.
Consider `O=C(Nc1ccccn1)C1CCN(S(=O)(=O)c2ccc3c(c2)OCCO3)CC1`, for which the inhibition is 35.5% (active).
For `COc1cc(NC(=O)c2ccccc2NS(=O)(=O)c2ccc(Cl)s2)cc(OC)c1` the value was -1.77%; for `COc1ccc(NC(=O)C2CCC(CNc3c(N4CCCCC4)c(=O)c3=O)CC2)c(OC)c1` (centres undefined), 2.53%; for `COCCCNC(=O)C1CC(=O)N(CCc2ccccc2)C1` (centres undefined), 0.409%.
As for `COc1ccc(S(=O)(=O)Nc2cccnc2)c(Cl)c1Cl`, the figure is 12.6% (active); as for `Cc1c(C(=O)NCCN(C)C)oc2ccc(S(=O)(=O)N3CCCC3)cc12`, 0.441%; as for `Cc1nnc(-c2ccc(Oc3ccc(C)c(C)c3)c([N+](=O)[O-])c2)o1`, 0.884%.
With `Cc1onc(-c2ccccc2Cl)c1C(=O)NCCn1ccc2ccccc21`, the inhibition was -5.8%.
For `CCN(C(=O)CSc1cccc[n+]1[O-])c1ccccc1` the value was -3%.
Turning to `Cc1ccc(NC(=O)/C(=C\c2ccccc2)NC(=O)c2ccco2)cc1`, the inhibition was 15.5% (active).
As for `COc1ccc(C(=O)n2nc(C)c(Br)c2C)cc1OC`, the figure is 2.73%; as for `Nc1c(-c2ccccc2)nnn1Cc1ccccc1`, -2.36%; as for `Cn1c(CCc2ccccc2)nnc1SCC(N)=O`, -7.18%.
Take `Cc1ccc2c(c1)C(c1ccccc1)N(C(=O)c1ccc(F)cc1)CC(=O)N2` (centres undefined): the inhibition is -6.68%.
For `Cc1nc(C)c2c(c1C(F)(F)F)-c1ccccc1C2(F)F` the value was 11.7% (active); for `Cc1nnc(SCc2ccc(C(=O)c3ccc(Cl)cc3)o2)n1-c1ccccc1`, -1.68%.
On to `O=C(c1ccccc1)c1cccn1CC(=O)N1CCN(c2ccc(F)cc2)CC1`, for which the inhibition was 5.58%.
For `O=C(NCc1cccs1)C1CCN(S(=O)(=O)c2ccc3c(c2)OCCO3)CC1` the value was -3.5%; for `CC(C)C1N=C2c3ccccc3N=C(SCC(=O)c3ccc(O)c(O)c3)N2C1=O` (centres undefined), 13.1% (active); for `CC1(C)CC(=O)C(C2c3ccccc3S(=O)(=O)c3ccccc32)C(=O)C1`, -4.3%.
